# Target: T1, BstYI NN1 (K133N/S172N) (Bacillus stearothermophilus, K133N,S172N)
# T1 chain: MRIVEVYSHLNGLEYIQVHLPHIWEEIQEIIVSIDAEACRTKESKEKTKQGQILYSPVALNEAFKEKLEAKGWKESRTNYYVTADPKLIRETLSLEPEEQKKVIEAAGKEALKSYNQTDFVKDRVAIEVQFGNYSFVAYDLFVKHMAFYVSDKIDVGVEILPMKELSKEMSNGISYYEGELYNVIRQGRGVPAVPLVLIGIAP
# Assay: cleavage_in_vitro; 60 C
# Settings: label: radiolabel; dsDNA, one strand shown
sequence,measurement,value
AGATCC,cleavage activity,7 fold lower than AGATCT
